Test [1] in a line: E. coli DRC41 culture turbidity changes, primary screen, E. coli filamentation inducer project, strain DRC41, OD650, 48 h (AID 1152).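 Also: E. coli MC1000 strain DRC41 lacking acrAB efflux pump and sulA.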 The following applies: E. coli DRC41 (acrAB sulA), higher = more signal, called active from +8 up or from −8 down.
Test [2] is described as follows: small-molecule binders of probe aLefty1, primary screen, biochemical, small-molecule microarray, 635/667 nm fluorescence (AID 1153).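 Also: score merges spot fluorescence with signal-to-noise ratio from the scanned slide images.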 The conditions noted are these: higher = more signal.
Test [3] in a line: PSAC antagonists in infected red cells, primary screen, cell-based, P. falciparum Indochina, OD700, 1 h (AID 1154). The conditions noted are these: P. falciparum Indochina infected RBC osmotic lysis, higher = more signal, called active from +8 up or from −8 down.
A short description of test [4]: PSAC antagonists in infected red cells, primary screen, cell-based, P. falciparum Indochina, OD700, 2 h (AID 1155).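 Also: lysis reports solute entry through the parasite surface anion channel PSAC; channel blockers reduce lysis of infected cells.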 The conditions noted are these: P. falciparum Indochina infected erythrocytes, osmotic lysis OD700; higher = more signal, called active from +8 up or from −8 down.
The nature of test [5]: osmotic lysis modulators in infected erythrocytes, primary screen, PSAC antagonist project, cell-based, P. falciparum Indochina, OD700, 3 h (AID 1156). The following applies: higher = more signal, called active from +8 up or from −8 down.
A short description of test [6]: PSAC antagonists in infected red cells, primary screen, cell-based, P. falciparum Indochina, OD700, 18 h (AID 1157). The following applies: P. falciparum Indochina infected erythrocytes, osmotic lysis OD700, 18 h; higher = more signal, called active from +8 up or from −8 down.
A short description of test [7]: modulators of S6 phosphorylation in cells, primary screen, cell-based, A549, cytoblot, luminescence, serum-stimulated (AID 1158).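 Also: serum-stimulated A549 lung adenocarcinoma cells; signal is phosphorylated S6 detected by cytoblot immunostaining with HRP secondary.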 The conditions noted are these: A549 phospho-S6 cytoblot, 5 h, higher = more signal.
The target of test [8] is NADPH oxidase 2 (Homo sapiens) (UniProt P04839). As to the kind of experiment: NOX2-dependent H2O2 signal modulators, primary screen, NOX inhibitor project, cell-based, HEK293-NOX2, PMA-stimulated, Amplex Red fluorescence (AID 1159). Also: test concentration not given here. The following applies: 45 min, higher = more signal, called active from +8 up or from −8 down.
The target of test [9] is NADPH oxidase 4 (Homo sapiens) (UniProt Q9NPH5). The test is described as follows: NOX4-dependent H2O2 signal modulators, primary screen, NOX inhibitor project, cell-based, HEK293-NOX4, tetracycline-induced, Amplex Red fluorescence (AID 1160). The following applies: 45 min, higher = more signal, called active from +8 up or from −8 down.
Test [10] addresses NADPH oxidase 5 (Homo sapiens) (UniProt Q96PH1). As to the kind of experiment: NOX5-dependent H2O2 signal modulators, primary screen, NOX inhibitor project, cell-based, HEK293-NOX5, Amplex Red fluorescence (AID 1161). The following applies: HEK293-NOX5, ionomycin, 45 min, higher = more signal.
The nature of test [11]: A549 cell viability effects, profiling panel, calcein-AM fluorescence, 48 h, basal (AID 1162). Also: test concentration not given here. The following applies: higher = more signal.
The nature of test [12]: adipocyte viability effects, profiling panel, cell-based, 3T3-L1 adipocytes, calcein-AM fluorescence, 48 h, basal (AID 1163). Also: test concentration not given here. The following applies: 3T3-L1 adipocytes viability, higher = more signal.
Test [13] can be described thus: HepG2 cell viability effects, profiling panel, calcein-AM fluorescence, 48 h, basal (AID 1164). Also: test concentration not given here. The conditions noted are these: higher = more signal.
A short description of test [14]: MM1S cell viability effects, profiling panel, calcein-AM fluorescence, 48 h, basal (AID 1165).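 Also: viability of MM1S multiple myeloma cells under basal unstimulated conditions; test concentration not given here.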 The following applies: higher = more signal.
A short description of test [15]: basal RPMI8226 viability, no added stimulus, profiling panel, cell-based, calcein-AM fluorescence, 48 h, PK04 Diversity Set (AID 1166).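 Also: cells grown under basal conditions without added stimulus; test concentration not given here.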 The following applies: RPMI8226 myeloma viability, higher = more signal.
The nature of test [16]: basal HepG2 mitochondrial membrane potential changes, profiling panel, cell-based, JC-1 fluorescence, 24 h, 100 nL compound (AID 1167). Also: test concentration not given here. The following applies: higher = more signal.
A short description of test [17]: basal 3T3-L1 adipocyte mitochondrial potential changes, profiling panel, cell-based, JC-1 fluorescence, 3T3-L1 adipocytes, 24 h, 100 nL compound (AID 1168). Also: test concentration not given here. The following applies: JC-1 mitochondrial fluorescence, higher = more signal, called active from +8 up or from −8 down.
Test [18] is described as follows: basal RPMI8226 mitochondrial membrane potential changes, profiling panel, cell-based, JC-1 fluorescence, 24 h, 100 nL compound (AID 1169). Also: test concentration not given here. The conditions noted are these: RPMI8226 myeloma, JC-1 mitochondrial potential fluorescence, higher = more signal.
A short description of test [19]: basal MM1S mitochondrial membrane potential changes, profiling panel, cell-based, JC-1 fluorescence, 24 h, 100 nL compound (AID 1170). Also: test concentration not given here. The conditions noted are these: higher = more signal.
Test [20] in a line: A549 lung cancer cell viability effects, profiling panel, resazurin fluorescence, 24 h, PK04 Diversity Set (AID 1171). Also: test concentration not given here. The following applies: higher = more signal, called active from +8 up or from −8 down.

Calls of active or inactive are those of the source.

Chain of NADPH oxidase 4 (Homo sapiens) (Q9NPH5 whole entry, looked up): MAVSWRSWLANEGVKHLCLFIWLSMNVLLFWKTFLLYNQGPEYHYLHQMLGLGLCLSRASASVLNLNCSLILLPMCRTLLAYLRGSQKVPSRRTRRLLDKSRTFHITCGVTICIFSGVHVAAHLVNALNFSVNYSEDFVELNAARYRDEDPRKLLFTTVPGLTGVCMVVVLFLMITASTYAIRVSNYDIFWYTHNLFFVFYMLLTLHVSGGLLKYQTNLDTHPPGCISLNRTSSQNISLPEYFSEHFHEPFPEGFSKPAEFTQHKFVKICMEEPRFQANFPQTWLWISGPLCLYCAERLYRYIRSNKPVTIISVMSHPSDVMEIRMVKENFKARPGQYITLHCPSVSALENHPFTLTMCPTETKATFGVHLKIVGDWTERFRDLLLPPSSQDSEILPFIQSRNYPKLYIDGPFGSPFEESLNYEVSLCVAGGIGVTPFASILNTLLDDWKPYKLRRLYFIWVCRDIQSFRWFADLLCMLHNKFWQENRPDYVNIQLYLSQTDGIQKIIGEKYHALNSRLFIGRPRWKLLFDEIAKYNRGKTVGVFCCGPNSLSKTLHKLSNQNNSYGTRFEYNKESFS
Chain of NADPH oxidase 2 (Homo sapiens) (P04839 whole entry, looked up): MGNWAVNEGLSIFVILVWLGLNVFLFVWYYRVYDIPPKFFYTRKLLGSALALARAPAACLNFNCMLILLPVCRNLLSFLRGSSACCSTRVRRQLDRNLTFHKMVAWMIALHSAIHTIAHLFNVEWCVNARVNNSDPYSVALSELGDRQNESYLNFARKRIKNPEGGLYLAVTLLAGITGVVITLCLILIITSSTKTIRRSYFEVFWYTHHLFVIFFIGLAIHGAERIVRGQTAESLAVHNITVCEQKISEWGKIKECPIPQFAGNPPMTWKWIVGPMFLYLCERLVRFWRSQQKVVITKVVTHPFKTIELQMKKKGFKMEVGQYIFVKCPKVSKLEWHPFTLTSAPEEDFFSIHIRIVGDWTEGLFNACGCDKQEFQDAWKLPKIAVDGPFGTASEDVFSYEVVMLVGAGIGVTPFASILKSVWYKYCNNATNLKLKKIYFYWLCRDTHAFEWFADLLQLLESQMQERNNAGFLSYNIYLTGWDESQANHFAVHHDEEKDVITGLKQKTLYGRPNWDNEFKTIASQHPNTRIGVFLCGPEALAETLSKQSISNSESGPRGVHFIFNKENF
Chain of NADPH oxidase 5 (Homo sapiens) (Q96PH1 whole entry, looked up): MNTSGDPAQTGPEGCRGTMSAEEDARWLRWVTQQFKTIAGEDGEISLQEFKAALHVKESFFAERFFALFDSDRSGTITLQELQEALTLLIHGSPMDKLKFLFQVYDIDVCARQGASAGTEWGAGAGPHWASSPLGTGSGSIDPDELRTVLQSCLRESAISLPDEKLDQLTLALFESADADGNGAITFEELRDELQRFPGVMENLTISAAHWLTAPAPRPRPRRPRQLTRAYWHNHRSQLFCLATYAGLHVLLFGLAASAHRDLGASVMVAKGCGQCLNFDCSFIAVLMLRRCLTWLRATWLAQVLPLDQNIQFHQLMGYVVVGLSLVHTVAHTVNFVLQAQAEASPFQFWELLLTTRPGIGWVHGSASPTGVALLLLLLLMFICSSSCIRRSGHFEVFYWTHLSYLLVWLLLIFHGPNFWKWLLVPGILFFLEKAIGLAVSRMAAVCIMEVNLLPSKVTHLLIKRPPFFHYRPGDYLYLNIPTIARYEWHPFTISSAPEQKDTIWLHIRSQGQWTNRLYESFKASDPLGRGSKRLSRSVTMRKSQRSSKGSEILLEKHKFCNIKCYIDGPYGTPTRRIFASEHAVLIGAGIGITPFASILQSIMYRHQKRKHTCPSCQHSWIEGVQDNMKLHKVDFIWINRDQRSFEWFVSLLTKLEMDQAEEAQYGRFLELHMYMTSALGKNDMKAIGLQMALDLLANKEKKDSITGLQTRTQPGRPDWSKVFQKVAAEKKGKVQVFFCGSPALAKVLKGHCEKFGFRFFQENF

On to `O=C1OCC=C[C@H]2OC34C=CCN(CCN5CCOCC5)C(=O)[C@H]3N(CCCCCCO)C(=O)[C@@H]4[C@@H]12` (stereo not given in full), for which the z-score in test [1] was -0.416 (inactive); in test [3], 4.96 (inactive); in test [4], 1.32 (inactive); in [5] it was 1.21 (inactive); in test [6], 0.404 (inactive); in test [7], 1.07. The z-score in test [8] was 1.51 (inactive); in test [9], -0.325 (inactive); in test [10] it was 1.92; in test [11], -0.213; in [12], -0.0626; in test [13], 0.775. For the same molecule, the z-score was 1.56 in test [14]; 0.802 in test [15]; -0.00733 in test [16]; -0.199 (inactive) in [17]; 1.11 in test [18]; 0.858 in test [19]. For the same molecule, the z-score in [20] was -0.352 (inactive). This molecule came in with a composite z-score in [2] of 0.0253.
For `COc1cc(NN2C(C(O)c3ccccc3)C=CC3C(=O)N(c4ccccc4)C(=O)C32)cc(OC)c1OC` (stereo not given), the z-score in test [1] is -0.26 (inactive); in test [3] it was 1.38 (inactive); in test [4] it was 0.0862 (inactive); in test [5], 0.86 (inactive); in [6] it was -0.325 (inactive); in test [7] it was 0.838. Moreover, the z-score in [8] is -3.61 (inactive); in test [9], -4.63 (inactive); in test [10], -7.16; in test [11], -0.873; in test [12] it was 0.0146; in test [13], 0.253. Further, the z-score in test [14] was 0.673; in [15] it was 0.0985; in [16], -0.602; in test [17], -1.72 (inactive); in test [18] it was 0.179; in test [19], -1.41. The z-score in test [20] was -0.381 (inactive). This molecule also showed a composite z-score in test [2] of 0.644.
Turning to `CN(C)CCCCCCNC(=O)[C@@H]1C[C@@H]2C(=O)N[C@@H](Cc3ccccc3)C(=O)N2[C@@H]1c1cccc(OCCO)c1`, the z-score in test [1] was 0.392 (inactive); in [3], 3.81 (inactive); in test [4] it was 0.415 (inactive); in test [5], 0.407 (inactive); in test [6] it was 0.154 (inactive); in test [7], -0.243. Moreover, the z-score was 1.08 (inactive) in test [8]; 1.4 (inactive) in test [9]; 1.4 in test [10]; -0.778 in [11]; 0.559 in test [12]; -0.857 in test [13]. The z-score is 0.802 in [14]; -0.555 in test [15]; -1.02 in [16]; -0.822 (inactive) in test [17]; 0.0287 in [18]; 0.316 in test [19]. In test [20], the z-score was -0.115 (inactive). For the same molecule, the composite z-score in test [2] turned out to be 0.073.
As for `C=CCN1C(=O)[C@]2(Cc3ccccc31)N=C(c1ccc(OCCCO)cc1)O[C@@H]2c1ccccc1`, the z-score in [1] was -3.11 (inactive); in test [3], 26 (active); in test [4], 19.4 (active); in [5], 1.09 (inactive); in [6], 3.1 (inactive); in test [7] it was 0.253. The z-score in test [8] was -1.42 (inactive); in test [9] it was 0.273 (inactive); in [10] it was -0.785; in test [11], -0.686; in test [12], -0.201; in test [13] it was -0.377. Further, the z-score was -0.9 in test [14]; -3.41 in [15]; -0.844 in test [16]; 1.83 (inactive) in test [17]; -1.11 in [18]; -0.672 in test [19]. For the same molecule, the z-score in [20] was -2.13 (inactive). The composite z-score in test [2] was determined as 0.165.
For `C=CCNC(=O)[C@H]1[C@@H]2C(=O)O[C@@H](c3ccccc3)[C@@H](c3ccccc3)N2[C@@H](c2ccc(OCCO)cc2)[C@]12C(=O)N(C(=O)OCCOC)c1ccc(C#CC3(O)CCCCCC3)cc12`, the z-score is 0.838 (inactive) in test [1]; 1.92 (inactive) in test [3]; 0.742 (inactive) in test [4]; 0.0102 (inactive) in test [5]; 0.509 (inactive) in [6]; 0.0127 in test [7]. In addition, the z-score in [8] is 1.56 (inactive); in [9], 0.972 (inactive); in test [10], 1.02; in [11] it was 1.13; in [12], 1.61; in test [13] it was 0.388. In addition, the z-score is -0.963 in test [14]; -2.4 in [15]; -0.898 in [16]; 1.71 (inactive) in test [17]; -0.774 in test [18]; -0.988 in test [19]. The z-score in test [20] was 0.454 (inactive). The same molecule gave a composite z-score in test [2] of 0.658.
For the molecule `COCCCNC(=O)[C@@]1(Sc2ccc(C)cc2)CC(=O)N(Cc2ccccc2)[C@@H]1c1ccc(CO)cc1`, the z-score in test [1] was 0.186 (inactive); in test [3], 1.25 (inactive); in [4], 0.505 (inactive); in test [5] it was 1.14 (inactive); in test [6] it was 0.107 (inactive); in test [7], -0.0519. Besides, the z-score was 0.462 (inactive) in test [8]; 0.917 (inactive) in test [9]; 0.162 in test [10]; -0.837 in [11]; 0.0417 in test [12]; -0.543 in test [13]. The z-score in test [14] is -0.0185; in test [15], 0.381; in test [16], -0.658; in test [17], -0.265 (inactive); in [18], 0.216; in test [19], -1.38. The z-score in test [20] is 1.28 (inactive). This molecule gave a composite z-score in test [2] of -1.12.
As for `CCOC(=O)C1=CC[C@@H](c2cccc(Cl)c2)N(S(=O)(=O)c2ccc(C)cc2)[C@H]1c1ccc(C#N)cc1`, the z-score in test [1] was -1.41 (inactive); in test [3], 1.53 (inactive); in [4], 1.34 (inactive); in test [5], 0.0178 (inactive); in test [6] it was 0.729 (inactive); in [7] it was -0.438. Moreover, the z-score in test [8] was 0.827 (inactive); in test [9] it was 1.2 (inactive); in [10], 0.639; in test [11] it was 0.384; in test [12] it was -1.03; in test [13], -0.474. The z-score is -0.692 in test [14]; -0.704 in test [15]; 1.38 in test [16]; 0.0503 (inactive) in [17]; -0.62 in test [18]; -1.29 in [19]. Further, the z-score in [20] is 1.27 (inactive). The same molecule gave a composite z-score in [2] of 0.514.
In the case of `COCCOC(=O)N1C(=O)[C@@]2(c3cc(C#Cc4ccc(OC)cc4)ccc31)[C@H](C(N)=O)[C@H]1C(=O)O[C@H](c3ccccc3)[C@H](c3ccccc3)N1[C@@H]2c1ccc(O)cc1`, the z-score in test [1] was 1.52 (inactive); in [3] it was 0.429 (inactive); in [4], -0.359 (inactive); in test [5], -0.939 (inactive); in [6], -1.13 (inactive); in test [7] it was 2.93. Further, the z-score in test [8] was -0.0615 (inactive); in [9] it was 0.893 (inactive); in test [10], 0.128; in test [11] it was 0.363; in test [12] it was 0.632; in test [13] it was -0.905. Also, the z-score in [14] was 0.152; in [15], -2.22; in test [16] it was -0.933; in test [17] it was 0.454 (inactive); in test [18] it was -0.677; in [19] it was -0.317. In test [20], the z-score is 0.179 (inactive). Further, the composite z-score in [2] came to 0.649.

(Values after PubChem BioAssay.)
